ANO1 activ: activates or potentiates the mouse TMEM16A chloride channel. Q8BHY3. HEK293 TMEM16A/YFP-H148Q/I152L, iodide quench fluorescence; hits give low values. B-score at 10 µM. 340,000 tested, 0.3% active. AID 623877;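 active means fluorescence-ratio B-score plate-corrected deviation score at least 3 library SD below zero, with starting fluorescence score within 5 deviations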;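 further: channel opened by trigger with iodide after compound preincubation; score built on the fluorescence ratio of max minus min over baseline; more negative score means more quench and so TMEM16A activation or potentiation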
MEKK2mut PB1 HTS: signal of MEK5 binding to mutant human MEKK2 PB1 domain. percent response, % at 10 µM. 290,000 tested, 0.35% active. bead flow cytometry, Alexa488-MEK5 binding to MEKK2 mutant; in the data active means percent response above about 24%, passing the limit was not always enough
ANO1 block: blocks the mouse calcium-activated chloride channel TMEM16A; normalized B-score (activity score, 25-100; higher = stronger inhibition) at 10 µM; Q8BHY3; HEK293 TMEM16A/YFP iodide influx fluorescence, ionomycin; 310,000 tested, 1.2% active;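 active means ratio plate-corrected score three or more library SD toward inhibition, starting fluorescence score within five deviations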;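 further: score derived from kinetic fluorescence span divided by baseline fluorescence per well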
NTR1 ag: NTR1 (human) agonism | NTR1-U2OS beta-arrestin-GFP spot imaging, agonist mode | activation, % at 20 µM | 330,000 tested, 0.17% active;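 active means activation at or above 40% of the spot to cytoplasm intensity ratio, with at least 20 cells analyzed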;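 further: 0% = DMSO without peptide and 100% = 100 nM NTR1 peptide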
Target sequence (P30989 whole entry, looked up): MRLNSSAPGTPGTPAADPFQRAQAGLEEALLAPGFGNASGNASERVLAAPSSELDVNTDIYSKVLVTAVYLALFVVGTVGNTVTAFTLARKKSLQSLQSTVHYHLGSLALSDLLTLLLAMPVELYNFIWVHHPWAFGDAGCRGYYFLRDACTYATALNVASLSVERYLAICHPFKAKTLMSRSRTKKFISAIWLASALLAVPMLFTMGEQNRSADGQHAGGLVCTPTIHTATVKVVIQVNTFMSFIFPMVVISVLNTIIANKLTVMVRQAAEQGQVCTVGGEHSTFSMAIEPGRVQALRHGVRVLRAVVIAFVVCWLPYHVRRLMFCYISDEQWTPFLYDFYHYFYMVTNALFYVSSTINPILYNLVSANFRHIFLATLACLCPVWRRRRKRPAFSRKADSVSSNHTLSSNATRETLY
MEKK3 PB1 HTS: MEKK3-MEK5 PB1 interaction, increase or decrease; Q99759; bead-based flow cytometry, Alexa488-MEK5 binding to MEKK3; actives lie on both sides; 0 = blocked by unlabeled MEK5, 100 = vehicle; binding response (% of control), % at 10 µM; 290,000 tested, 1.4% active;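 active means binding response more than 3 SD above or below the average of its plate-row segment, actives on both sides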;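 further: Alexa488 bead fluorescence after subtracting the streptavidin-only scavenger bead signal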
MEKK2wt PB1 HTS: raises or lowers MEK5 binding to wildtype human MEKK2 PB1 domain. Q9Y2U5. bead flow cytometry, Alexa488-MEK5 binding to MEKK2 WT; actives lie on both sides. binding response (% of control), % at 10 µM. 290,000 tested, 1.1% active; in the data active means binding response below about 67% or above about 130%
* hit, by the source's call. The list is not random: actives were taken first. Their share in the collection is about 3.4%.

For Cc1cc(NC(=O)c2cccc([N+](=O)[O-])c2)n(-c2ccccc2)n1 the results were ANO1 activ inactive, MEKK2mut PB1 HTS 1, ANO1 block inactive, NTR1 ag 0, MEKK3 PB1 HTS 101 and MEKK2wt PB1 HTS 99.
Screening CN(C)CCCN(C(=O)/C=C/c1cccs1)c1nc2c(F)cccc2s1 returned ANO1 activ inactive, MEKK2mut PB1 HTS 4, MEKK3 PB1 HTS 109 and MEKK2wt PB1 HTS 132.
For CCc1cccc(NC(=O)c2cccc3c2C(=O)N(CC2CCCO2)C3)c1 (centres undefined) the results were ANO1 activ inactive, MEKK2mut PB1 HTS 0, ANO1 block inactive, NTR1 ag 12, MEKK3 PB1 HTS 100 and MEKK2wt PB1 HTS 98.
Screening COc1ccc(-n2cnnc2SCC(=O)NC2CCCCC2)cc1 returned ANO1 activ inactive and NTR1 ag -1.
Cc1ccc(Cc2cnc(NC(=O)CN3CCOCC3)s2)cc1Cl was read as ANO1 activ inactive, MEKK2mut PB1 HTS 5, ANO1 block inactive, NTR1 ag 3, MEKK3 PB1 HTS 103 and MEKK2wt PB1 HTS 101.
CCOC(=O)N1CCN(C(=O)c2ccc(Cn3c(=S)[nH]c4ccc(Br)cc4c3=O)cc2)CC1 was read as ANO1 activ inactive, MEKK2mut PB1 HTS -2, ANO1 block 100*, NTR1 ag 14, MEKK3 PB1 HTS 100 and MEKK2wt PB1 HTS 98.
For Cc1ccc(C(=O)NC(c2ccccc2)C(Cl)Cl)cc1 (centres undefined) the results were ANO1 activ inactive, MEKK2mut PB1 HTS 12, ANO1 block inactive, NTR1 ag 1, MEKK3 PB1 HTS 98 and MEKK2wt PB1 HTS 94.
`CCOC(=O)NNC1CC(=O)N(c2ccc(OC)cc2)C1=O` (centres undefined) gave ANO1 activ inactive, MEKK2mut PB1 HTS 5, ANO1 block 100*, NTR1 ag 0, MEKK3 PB1 HTS 105 and MEKK2wt PB1 HTS 106.
For CCOC(=O)CSc1nc2sc(C)c(C)c2c(=O)[nH]1 the results were ANO1 activ inactive, MEKK2mut PB1 HTS 1, ANO1 block inactive, NTR1 ag -1, MEKK3 PB1 HTS 99 and MEKK2wt PB1 HTS 103.
For O=C(CCCc1nc2ccccc2s1)NNC(=O)CCN1CCN(Cc2ccccc2)CC1 the results were ANO1 activ -22*, MEKK2mut PB1 HTS 0, ANO1 block inactive, NTR1 ag 0, MEKK3 PB1 HTS 103 and MEKK2wt PB1 HTS 101.
Fc1ccc(CNn2cnnc2SCc2ccc(F)cc2)cc1 was read as ANO1 activ inactive, MEKK2mut PB1 HTS 1, ANO1 block inactive, NTR1 ag -2, MEKK3 PB1 HTS 96 and MEKK2wt PB1 HTS 98.
`Cc1ccc(CNc2ccc3c(c2)ncn3C(C)C)cc1` gave ANO1 activ -13*, MEKK2mut PB1 HTS -5, ANO1 block inactive, NTR1 ag 1, MEKK3 PB1 HTS 98 and MEKK2wt PB1 HTS 101.
Screening COc1ccc(CNc2nc(-c3cccnc3)nn2C(=O)CC(C)C)cc1 returned ANO1 activ inactive, MEKK2mut PB1 HTS 5, ANO1 block inactive, NTR1 ag 4, MEKK3 PB1 HTS 102 and MEKK2wt PB1 HTS 107.
Screening Cc1ccc(S(=O)(=O)NCc2c(Cl)cccc2Oc2ccccc2)cc1 returned ANO1 activ inactive, MEKK2mut PB1 HTS -11, ANO1 block 100*, NTR1 ag 15, MEKK3 PB1 HTS 99 and MEKK2wt PB1 HTS 103.
For COc1nnc(-c2ccc(N3CCCCC3)c(NC(=O)C3CCCCC3)c2)c2ccccc12 the results were ANO1 activ inactive, ANO1 block 100* and NTR1 ag 9.
For N#Cc1ccsc1NC(=O)CSc1ncn[nH]1 the results were ANO1 activ inactive, MEKK2mut PB1 HTS -8, ANO1 block inactive, NTR1 ag 1, MEKK3 PB1 HTS 87 and MEKK2wt PB1 HTS 89.
For C=CCN1C=CC(=CC=C(C#N)C#N)C=C1 the results were ANO1 activ -7.7*, MEKK2mut PB1 HTS -1, ANO1 block inactive, NTR1 ag -2, MEKK3 PB1 HTS 105 and MEKK2wt PB1 HTS 101.
For CCOC(=O)c1cc([N+](=O)[O-])sc1NC(=O)c1ccc(S(=O)(=O)N2CC3(C)CC2CC(C)(C)C3)cc1 (centres undefined) the results were ANO1 activ -26*, MEKK2mut PB1 HTS -1, ANO1 block inactive, NTR1 ag 5, MEKK3 PB1 HTS 123 and MEKK2wt PB1 HTS 100.
For O=C(Oc1ccc(OC(=O)c2ccco2)c(S(=O)(=O)c2ccc(Br)cc2)c1)c1ccco1 the results were ANO1 activ inactive, MEKK2mut PB1 HTS -2, ANO1 block inactive, NTR1 ag 7, MEKK3 PB1 HTS 101 and MEKK2wt PB1 HTS 100.
Screening Cc1ccc(NS(=O)(=O)c2ccc(C(=O)N3CCN(c4ncccn4)CC3)cc2)cc1 returned ANO1 activ inactive, MEKK2mut PB1 HTS -2, ANO1 block 25*, NTR1 ag 1, MEKK3 PB1 HTS 109 and MEKK2wt PB1 HTS 103.
Screening CCOC(=O)C1=C(COC(=O)COc2ccc(C(=O)CC)cc2)NC(=O)NC1C (centres undefined) returned ANO1 activ inactive, ANO1 block 100* and NTR1 ag 1.
Cc1ccc(C(=O)Nc2cc(-c3ccn[nH]3)c(C)n(N)c2=O)cc1 was read as ANO1 activ inactive, MEKK2mut PB1 HTS -6, ANO1 block inactive, NTR1 ag 4, MEKK3 PB1 HTS 100 and MEKK2wt PB1 HTS 98.
`O=C(CC1C(=O)NCCN1Cc1ccc(F)cc1)NC1CCCCCCC1` (centres undefined) gave ANO1 activ inactive, MEKK2mut PB1 HTS 13, ANO1 block inactive, NTR1 ag 1, MEKK3 PB1 HTS 94 and MEKK2wt PB1 HTS 108.
`Cc1ccc(S(=O)(=O)N2[C@@H](c3ccc(Cl)cc3)C(C(=O)O)=CC[C@H]2c2ccc(Cl)c(Cl)c2)cc1` gave ANO1 activ inactive, ANO1 block 100* and NTR1 ag 18.
CCCCc1ccc(/C=C(\C#N)C(N)=S)s1 was read as ANO1 activ inactive, MEKK2mut PB1 HTS 5, NTR1 ag 7, MEKK3 PB1 HTS 108 and MEKK2wt PB1 HTS 5.0*.
`CCOc1ccc(S(=O)(=O)NCc2ccc3c(c2)OCO3)cc1` gave ANO1 activ inactive, MEKK2mut PB1 HTS 3, ANO1 block inactive, NTR1 ag 2, MEKK3 PB1 HTS 102 and MEKK2wt PB1 HTS 103.
`CN(C)c1nc(N(C)C)nc(N(C#N)CN2C(=O)c3ccccc3C2=O)n1` gave MEKK2mut PB1 HTS 13, ANO1 block inactive, NTR1 ag 1, MEKK3 PB1 HTS 106 and MEKK2wt PB1 HTS 114.
